SMILES strings stand for the structures. The campaign covered roughly 52,000 compounds. About 1,700 (3.3%) were called active. Only a selection was taken, and actives are over-represented in it overall. Unmarked numbers belong to inactive results. Cut-off read from the data, not from the text of the source: active = survival mostly below about 52% (no sharp cut-off); inactive = mostly above about 56%.

The assay has as its system Wild type. Briefly: S. aureus survival, RN4220 and DeltatarO strains – OD600, teichoic acid synthesis inhibitors, primary screen (AID 463173). As to conditions: S. aureus RN4220 wild type/DeltatarO growth, OD600, 18 h, hits give low values, screened at 18.75 µg/mL (by protocol).
Consider `CCCCCCSc1ncc(C#N)c(N)n1`, for which the survival is 119%.

In the case of `COc1cccc(C(=O)Nc2cc(-c3ccccc3)nn2-c2ccccc2)c1`, the survival is 69%.

As for `O=C(CCSCc1ccccc1Cl)NCCc1ccccc1`, the survival was 74%.

With `COC(=O)C1CCCc2c1[nH]c1ccc(Cl)cc21` (stereo not given), the survival is 142%.

`COc1cc(C(=O)Nc2ccc3nc(SCc4ccccc4)sc3c2)cc(OC)c1OC`: the survival is 86%.

For the compound `CCN1CCN(c2ncc3c(n2)CCN(Cc2ccccc2C)C3)CC1`, the survival was -3% (active).

For `COc1ccc(NC(=O)c2cc3c(=O)n(Cc4cccnc4)ccc3nc2C)c(OC)c1`, the survival is 88%.

Turning to `COc1ccc(C(=O)Oc2ccc(C(c3c(C)[nH][nH]c3=O)c3c(C)[nH][nH]c3=O)cc2OC)cc1`, the survival is 73%.

With `Cc1ccccc1CN1CCc2nc(N3CCN(c4ncccn4)CC3)ncc2C1`, the survival is 75%.

In the case of `Cc1ccc2[nH]c3c(=O)n(CC(=O)N(CCN(C)C)Cc4ccccc4)ncc3c2c1`, the survival is 99%.

In the case of `CNS(=O)(=O)c1cn(CC(=O)N2CCN(c3ccc(OC)cc3)CC2)cc1S(=O)(=O)NC`, the survival was 69%.

Take `Cc1cc(C)cc(NC(=O)N2CCC(CN3CCc4ccccc4C3)CC2)c1`: the survival is 81%.

On to `Cc1cccc(CN2C(=O)c3ccccc3Sc3ccc(C(=O)NCc4ccco4)cc32)c1`, for which the survival was 75%.

In the case of `CCOc1ccc(CCNC(=O)c2cc3cc4ccc(OC)cc4nc3s2)cc1OCC`, the survival was 101%.

Turning to `CCOC(=O)c1cnc2c(C)cc(C)cc2c1Nc1ccc(OCc2ccccc2)cc1`, the survival was 11% (active).

With `Cc1ccc2c(c1)N(C(=O)c1ccc(F)cc1)C(C)(C)CC2(C)c1ccccc1` (stereo not given), the survival was 43%.

In the case of `Cc1cc(Nc2ccc(Br)c(C)c2)n2nc(-c3ccco3)nc2n1`, the survival was -6% (active).

As to `Cc1cc(SCC(=O)NCc2ccccc2)nc(=O)[nH]1`, the survival is 70%.

Take `CCOc1cccc(CC(=O)N2CCc3c([nH]c4ccccc34)C2c2ccc(C)cc2)c1OCC` (stereo not given): the survival is 83%.

Take `CCc1ccccc1NC(=O)CN1C(=O)CCSc2ccc(S(=O)(=O)N3CCCC3)cc21`: the survival was 124%.

Regarding `Cc1ccc(C)c(NC(=O)C(CC(C)C)N2Cc3ccccc3C2=O)c1` (stereo not given), the survival was 159%.

`COc1ccc(-c2noc(COc3cc(C)ccc3C)n2)cc1OC`: the survival was 0% (active).

Regarding `CC(C)CCn1c(/C=C/c2ccccc2)nc2ccccc21`, the survival is -1% (active).

In the case of `Cc1ccc(C2=NN(CC(=O)NCCC(C)C)C(=O)CC2)cc1`, the survival is 10% (active).

Regarding `CCOC(=O)CN(Cc1ccccc1)C(C(=O)NC1CCCCC1)c1ccc(C)cc1` (stereo not given), the survival was -2% (active).

Regarding `Cc1cccc(Cn2c(CNS(=O)(=O)c3ccc(C(C)C)cc3)nc3cccnc32)c1`, the survival was 78%.

For the compound `CCOC(=O)c1cccc(NC(=O)N2CCC(CN3CCc4ccccc4C3)CC2)c1`, the survival was 71%.

For `Cc1ccn2c(Nc3ccccc3C)c(-c3cccnc3)nc2c1`, the survival is 71%.

Take `O=C(CSc1nccn1Cc1ccccc1)Nc1nc2ccccc2s1`: the survival is 121%.

Regarding `COC(=O)CCN(C(=O)C1CCN(S(=O)(=O)c2c(C)noc2/C=C/c2ccccc2F)CC1)c1ccccc1`, the survival was 126%.

Turning to `COc1cc(OC)c(OC)cc1CN1CCc2nc(N3CCN(c4ccccc4F)CC3)ncc2C1`, the survival is 64%.

For `Cc1nc(-c2cccc(F)c2)sc1CCNC(=O)C(=O)Nc1ccc2c(c1)OCCO2`, the survival was 68%.

As to `CCOC(=O)c1cc(-c2ccccc2)n(CCC(=O)NCCc2cccc(C)c2)c1C`, the survival was 49%.

Take `C#CCNc1c2c(nc3nnnn13)CCCC2`: the survival was 104%.

As for `CN(Cc1ccccc1)S(=O)(=O)c1nnc(NC(=O)c2ccccc2)s1`, the survival was 35%.

For `CCc1ccc(CN(Cc2ccco2)C(=O)COc2ccccc2Cl)cc1`, the survival is 85%.

On to `CSc1cccc(NC(=O)C2CCN(S(=O)(=O)c3ccc4[nH]c(=O)ccc4c3)CC2)c1`, for which the survival was 101%.

For the compound `COC(=O)c1ccc(C2Nc3c(C)cccc3-c3cc(C)nn32)cc1` (stereo not given), the survival was -4% (active).

With `Cc1ccc(Cn2c(C)c3cnn(CC(=O)N4CCN(c5cc(C)ccc5C)CC4)c(=O)c3c2C)cc1`, the survival was 65%.

For the compound `COc1ccc(-c2cc(C(F)(F)F)nc(S(C)(=O)=O)n2)cc1`, the survival is 98%.

As to `CCOc1ccccc1C(=O)Nc1cccc2ccc(C)nc12`, the survival is 49%.

On to `CCc1ccccc1N1CC(c2nc3ccccc3n2CCOc2ccc(Cl)c(C)c2)CC1=O` (stereo not given), for which the survival was 2% (active).

As to `CC1CCN(C(=O)CSc2nc3ccccc3nc2Cc2ccccc2)CC1`, the survival was 73%.

For `CCOc1ccc(CCNC(=O)c2nnc(Cc3cc(OC)c(OC)c(OC)c3)o2)cc1OCC`, the survival was 85%.

As to `COc1ccc(-n2nc3c(N4CCC(C(=O)NC5CCCCC5)CC4)nnc(C)c3c2C)cc1`, the survival is 73%.

On to `O=C(O)CCc1ccc(-c2cccs2)n1CC(=O)Nc1ccccc1C(F)(F)F`, for which the survival was 105%.

As for `COc1ccccc1-c1nc(S(=O)(=O)c2ccccc2)c(N2CCC(C)CC2)o1`, the survival is -5% (active).

For `Cc1ccccc1Nc1c(-c2cccc(Cl)c2)nc2ncccn12`, the survival is 83%.

For `CCOc1ccc(Nc2c(S(=O)(=O)c3ccccc3)cnc3ccccc23)cc1`, the survival was 38%.

As for `Cc1cccn2c(=O)cc(CSc3nnc(NC(=O)COc4ccccc4)s3)nc12`, the survival is 71%.

`Cc1ccc(-n2nc(C)c3c(C(=O)Nc4ccc(Br)c(C)c4)cc(C)nc32)cc1`: the survival is 78%.

For `CCc1ccc(-c2nc(CS(=O)CC(=O)NCc3ccc(F)cc3)c(C)o2)cc1` (stereo not given), the survival was 73%.

Consider `Cc1ccc(NC(=O)N2CCC(n3c(C)nc4cccnc43)CC2)c(Cl)c1`, for which the survival was 71%.

`CCOc1ccccc1NC(=O)CC(c1ccc(F)cc1)N1Cc2ccccc2C1=O` (stereo not given): the survival was 80%.

For the compound `COc1ccccc1C(=O)N1c2ccccc2C(C)(c2ccc(Cl)cc2)CC1(C)C` (stereo not given), the survival was 2% (active).

For the compound `O=S(=O)(c1cc(Cl)ccc1Cl)N1CCCC1`, the survival is 78%.

Turning to `O=C(c1ccc2c(c1)N(Cc1cccc(Cl)c1)C(=O)c1ccccc1S2)N1CCOCC1`, the survival was 99%.

For `Cc1ccc(CNC(=O)CSc2c3c(nc4cc(Cl)ccc24)CCCC3)cc1`, the survival is 83%.

Consider `COc1ccc(NC(=O)c2c(C(=O)Nc3ccccc3)sc3nc(C)cc(=O)n23)cc1`, for which the survival was 93%.

Turning to `COC(=O)C1(c2ccccc2)NC(c2ccc(O)cc2)C2C(=O)N(c3ccc4c(c3)OCCO4)C(=O)C21` (stereo not given), the survival was 106%.

In the case of `Cc1cccc(N2CCN(S(=O)(=O)c3cn(C)c(C)n3)CC2)c1C`, the survival is -3% (active).

On to `c1ccc(OCCn2c(COc3ccccc3)nc3ccccc32)cc1`, for which the survival is -15% (active).

Regarding `O=S(=O)(NCCc1csc2nc(-c3ccc(Cl)cc3)nn12)c1cccs1`, the survival is 72%.

`Cc1ccc(NC(=O)c2cc(-c3ccc4c(c3)OCO4)on2)cc1`: the survival was 105%.

Consider `Clc1ccc(CNc2ccccn2)cc1`, for which the survival was 98%.

As for `CC(C)(C)c1ccc(-c2nc(NC(=O)CSc3ncnc4sc5c(c34)CCCC5)ns2)cc1`, the survival is 73%.

Consider `CC(=O)Nc1ccc(NC(=O)c2ccc3c(c2)NC(=O)c2ccccc2S3)cc1`, for which the survival was 138%.

In the case of `O=C1c2[nH]nc(-c3ccccc3O)c2C(c2ccc(Cl)cc2)N1Cc1ccco1` (stereo not given), the survival was -1% (active).

Regarding `CCOC(=O)c1cccc(NC(=O)NCc2cccn2Cc2ccccc2)c1`, the survival was 123%.

Consider `COc1cc2nc(NC(=O)c3ccc(S(=O)(=O)N4CCOCC4)cc3)sc2cc1OC`, for which the survival is 79%.

For `CCCCNC(=O)c1cc2n(n1)CCCN(Cc1ccc(C)cc1)C2=O`, the survival was 0% (active).

Take `Cc1ccc(N2CCN(C(=O)c3c(C)oc4nc(C)nc(N5CCCC5)c34)CC2)c(C)c1`: the survival is 81%.

For `Cc1ccc(OCCn2c(C3CC(=O)N(Cc4ccc(F)cc4)C3)nc3ccccc32)c(C)c1` (stereo not given), the survival is -15% (active).

Regarding `CCc1ccc(NC(=O)CC2C(=O)N(c3ccc(Cl)cc3)C(=O)N2Cc2cccs2)cc1` (stereo not given), the survival is 47%.

Regarding `COc1cccc(OCc2nc3ccccc3n2CCOc2ccc(C)cc2)c1`, the survival was 62%.

Consider `O=C(Nc1ccc(OCc2cc(=O)n3c4c(sc3n2)CCCC4)cc1)c1cccc(F)c1`, for which the survival is 78%.

With `O=C(NCc1cccnc1)c1cn(C2CC2)c2cc(N3CCN(C(=O)c4cccc(Cl)c4)CC3)c(F)cc2c1=O`, the survival is 0% (active).

Regarding `CCN(CC)C(=O)Cn1c(=O)n(-c2ccc(Cl)cc2)c(=O)c2c3c(sc21)CCC3`, the survival is 73%.

Take `CCc1ccccc1NC(=O)C(CC)Oc1ccccc1-c1nnc(-c2ccccc2)o1` (stereo not given): the survival is 0% (active).

As for `COCCCNC(=O)C1CCN(c2nn3cc(-c4ccc(F)cc4)nc3s2)CC1`, the survival was 88%.

Take `COC(=O)c1c(NC(=O)CCCOc2ccc(C(C)(C)C)cc2)sc2c1CCC(C)C2` (stereo not given): the survival is 30%.

For the compound `CCOc1ccc(N2CC(NC(=O)CCc3ccccc3)CC2=O)cc1` (stereo not given), the survival is 78%.

Take `COc1ccc(-n2c(=O)c3sc4ccccc4c3n(Cc3ccccc3C)c2=O)cc1OC`: the survival is 89%.

As for `O=C(NCc1ccccc1Cl)C1CCN(S(=O)(=O)c2ccc3c(c2)CCCN3C(=O)C2CCC2)CC1`, the survival was 80%.

Regarding `COc1ccc(S(=O)(=O)Nc2ccc(-c3cn4ccsc4n3)cc2)cc1C`, the survival is 133%.

As for `Cc1ccc(CNC(=O)CSc2nc3ccsc3c(=O)n2-c2ccc(Br)cc2)cc1`, the survival was 14% (active).

As for `COc1ccc(-c2cn3c(n2)sc2cc(C(=O)NCCCN4CCCCCC4)ccc23)cc1`, the survival is 66%.

Regarding `Oc1ccccc1-c1nc(/C=C/c2ccccc2Cl)no1`, the survival was 81%.

On to `CCOC(=O)c1c(NC(C)=O)c2c3c(sc2n1Cc1nc(-c2ccc(Cl)cc2)oc1C)CCCC3`, for which the survival was 81%.

In the case of `COc1ccc2c(c1)c1c(c(=O)n(-c3ccc(C)cc3)c(=O)n1CC(=O)Nc1cc(C)ccc1C)n2C`, the survival is 115%.

The values are drawn from PubChem BioAssay AID463173 (ICCB-Longwood Screening Facility, Harvard Medical School, 2010).
